Assay results published in PubChem BioAssay AID720518 (National Center for Advancing Translational Sciences (NCATS), 2013).
Inconclusive results are not listed. Where a call stands in place of a potency, no number is given. Active and inactive are the calls of the source. Calls follow the shape of the full dose curve.

assay: qHTS for Inhibitors of Cell Surface uPA Generation: Wild-type Protective Antigen (WT-PrAg) Counterscreen for Cherry-picked Compounds; settings: cells, WT protective antigen toxicity counterscreen; series mostly up to 115 µM

SMILES | Potency
O=C(Nc1ccc2c(c1)CCC2)Nc1ccc2c(c1)OCO2 | inactive
CNS(=O)(=O)c1cc(-c2nnc(Nc3ccc(CC(N)=O)cc3)c3ccccc23)ccc1C | inactive
CC(/C=C1\SC(=S)N(CCCC(=O)Nc2ccc(C(=O)O)cc2)C1=O)=C\c1ccccc1 | inactive
O=S(=O)(NCC(c1cccnc1)N1CCOCC1)c1ccccc1 (stereo not given) | inactive
C[N+]1(CC(O)c2ccccc2)CCCCCC1 (stereo not given) | inactive
O=C(NNC(=O)c1ncc(Cl)c(Cl)c1Cl)c1ccc(F)cc1 | inactive
Cc1ccc(-n2ncc(C(=O)NC3CC3)c2C2CCN(C(=O)OC(C)(C)C)CC2)cc1 | inactive
CC(=O)c1c(C)n(-c2ccccc2Br)c2ccc(O)cc12 | inactive
CC(C)NCC1CCc2cc(CO)c([N+](=O)[O-])cc2N1 (stereo not given) | inactive
CC/C(=N\Nc1ccccc1[N+](=O)[O-])c1ccc(O)cc1 | inactive
COc1ccc(/C(N)=N/OC(=O)Cc2ccccc2OC)cc1 | inactive
COc1ccc(CC(=O)OCC(=O)NNC(=O)c2ccccc2)cc1 | inactive
O=C(c1ccccn1)C1CCCN(Cc2cn[nH]c2-c2cc3ccccc3o2)C1 (stereo not given) | inactive
CCN(CC(=O)Nc1c(F)cccc1F)C(=O)c1ccc(-c2ccc(C(C)=O)cc2)o1 | inactive
CC(=O)c1ccc(N2CCN(C(=S)NCc3ccco3)CC2)cc1 | inactive
CC(=O)c1ccc(NC(=O)CN2CCN(c3ccccc3)CC2)cc1 | inactive
C[C@H](CO)N1C[C@H](C)[C@H](CN(C)S(=O)(=O)c2cn(C)cn2)Oc2ccc(NC(=O)Nc3ccc(C(F)(F)F)cc3)cc2CC1=O | inactive
Cc1nc([N+](=O)[O-])cn1CCCCN1C(=O)c2ccccc2C1=O | inactive
O=C(NC[C@H]1CCCO1)c1cccc2c1C(=O)c1ccc(-c3ccc(F)cc3OCc3ccccc3)cc1S2(=O)=O | inactive
Cc1cc(C)n(C(=O)c2cccc([N+](=O)[O-])c2)n1 | inactive

SMILES | Potency
COc1ccc(NC(=O)Nc2nnc(N3CCCCC3C)s2)cc1OC (stereo not given) | inactive
COc1ccc(C(c2sc3nc(C)nn3c2O)N2CCC(C(N)=O)CC2)cc1OC (stereo not given) | inactive
Cc1cnc(CNC(=O)C2CCC(=O)N(CCc3cccc(F)c3)C2)[nH]1 (stereo not given) | inactive
Cc1cc(SCc2ccc(Cl)cc2)nc(=O)[nH]1 | inactive
Cc1ccc(CC2CC(=O)N(c3cc(C)ccc3C)C2=O)cc1 (stereo not given) | inactive
Cc1ccccc1O | inactive
Cc1cc(NC(=O)COc2cccc([N+](=O)[O-])c2)no1 | inactive
CCc1ccc(N2CC(C(=O)Nc3ccc4c(c3)OCO4)CC2=O)cc1 (stereo not given) | inactive
COc1cccc(NC(=S)NCc2ccc3c(c2)cc(C)n3C)c1 | inactive
O=[N+]([O-])c1cccc2c(N3CCOCC3)ccnc12 | inactive
CC(=O)COc1ccc2c(-c3cccc([N+](=O)[O-])c3)cc(=O)oc2c1 | inactive
NC(=O)c1ccc(NC(=O)CN2CCN(S(=O)(=O)c3ccc4ccccc4c3)CC2)cc1 | inactive
Cc1oc(-c2ccccc2F)nc1CS(=O)(=O)CC(=O)NC1CCCC(C)C1C (stereo not given) | inactive
Cc1ccc(NC(=O)CSc2nncn2N)cc1C | inactive
COc1ccc(C)cc1NC(=O)NNC(=O)C1CCC(C(C)(C)C)CC1 (stereo not given) | inactive
COc1ccc(N2CCN(C(=O)COc3ccc4c(C)c(C)c(=O)oc4c3C)CC2)cc1 | inactive
C#CCN1C=C(C(=O)OCC)C(C)NS1(=O)=O (stereo not given) | inactive
N/C(=N/OC(=O)c1ccccc1F)c1nonc1N | inactive
COCCNC(=O)COCc1cc(-c2ccc3c(c2)OCO3)on1 | inactive
O=C(NCCCN1CCCC1=O)c1cccc(Oc2ccccc2)c1 | inactive
